Compound activity: PubChem, several laboratories
HePTP inhibitor – inhibitors of human HePTP phosphatase; P35236; recombinant HePTP phosphatase activity, OD absorbance; inhibition, % at 20 µM; 110,000 compounds, 0.64% hits; in the data active = inhibition above about 50%;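 also: plate controls were vehicle for no effect and reference inhibitor for full effect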
TNAP act DEA – activates human TNAP at intermediate phosphate acceptor concentration | 64,000 tested, under 10 active | AID 813 | purified TNAP, CDP-star luminescence, 100 mM DEA, 30 min; active compounds read high; scale: 0 levamisole-inhibited, 1 vehicle-only enzyme | activation factor at 20 µM | P05186;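 active = activation factor of at least 2 at 20 µM, relative to controls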
Target sequence (P05186 whole entry, looked up): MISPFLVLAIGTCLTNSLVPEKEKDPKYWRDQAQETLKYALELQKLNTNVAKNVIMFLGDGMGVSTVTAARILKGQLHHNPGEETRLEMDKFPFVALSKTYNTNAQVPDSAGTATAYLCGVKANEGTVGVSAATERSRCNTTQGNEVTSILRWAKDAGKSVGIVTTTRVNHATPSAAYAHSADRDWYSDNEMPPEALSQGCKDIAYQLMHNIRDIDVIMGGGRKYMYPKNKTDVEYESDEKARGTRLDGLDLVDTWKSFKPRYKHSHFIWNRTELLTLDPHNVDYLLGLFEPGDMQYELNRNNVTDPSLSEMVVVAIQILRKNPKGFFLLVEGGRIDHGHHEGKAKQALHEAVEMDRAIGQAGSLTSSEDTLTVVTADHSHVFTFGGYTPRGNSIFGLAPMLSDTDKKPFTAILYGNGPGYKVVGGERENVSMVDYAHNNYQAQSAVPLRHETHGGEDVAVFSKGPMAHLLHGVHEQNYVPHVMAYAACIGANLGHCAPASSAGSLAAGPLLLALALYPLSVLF
Hsp90 inh – displaces geldanamycin probe from tumor Hsp90 | NCI-N417 lysate Hsp90, Cy3B-geldanamycin FP displacement | P07900 | 64,000 compounds, 0.35% hits | inhibition, % at 30 µM;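 active = inhibition above 50%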;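 also: 0% = tracer plus lysate wells and 100% = tracer alone without lysate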
MKP-1 inh – inhibitors of human MKP-1 phosphatase | recombinant MKP-1, OMFP hydrolysis fluorescence | P28562 | AID 374 | inhibition, %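 (compounds tested at a single concentration somewhere between 10 and 100 µM)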 | 65,000 compounds, 0.15% hits;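 active = inhibition above about 50%, limit read from the data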;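 also: 0% = DMSO max control wells and 100% = wells with enzyme stopped by NaOH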
PLAP activator – activates human placental alkaline phosphatase; P05187; purified PLAP enzyme, luminescent substrate read-out; active compounds read high; activation fold at 20 µM; 96,000 compounds, 1.2% hits; AID 696; in the data active = activation fold above about 2
Cdc25B block – inhibitors of human Cdc25B phosphatase | P30305 | 65,000 compounds, 0.1% hits | AID 368 | recombinant Cdc25B, OMFP fluorescence Ex485/Em525 | inhibition, %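 (compounds tested at 10 µM final in the well)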; in the data active = inhibition above about 50%
An asterisk follows results filed as active; · = no result given. Hits are enriched below; roughly 1.5% of the tested compounds scored in any of these assays.

SMILES | HePTP inhibitor | TNAP act DEA | Hsp90 inh | MKP-1 inh | PLAP activator | Cdc25B block
O=C1N=c2ccccc2=C1c1sc(=S)n(-c2ccc(C(=O)O)cc2)c1O | 100.0* | · | · | · | · | ·
O=C(Nc1ccccc1C(F)(F)F)C(F)(F)F | -1.4 | · | · | · | · | ·
CCCC1=NN2C(=N)/C(=C/c3ccc(-c4ccc([N+](=O)[O-])cc4Br)o3)C(=O)N=C2S1 | 75.9* | · | · | · | · | ·
Cc1ccc(C2=NNC(C(O)C(O)C(O)C(O)CO)S2)cc1 (centres undefined) | · | · | · | · | 2* | ·
CCOc1cc(C2C(C#N)=C(N)Oc3n[nH]c(-c4ccccc4)c32)ccc1O (centres undefined) | 7.1 | 0.6 | 0.8 | 13.7 | 0.9 | 65.1*
C=CCn1c(-c2cccc3ccccc23)n[nH]c1=S | · | · | · | · | 2.8* | ·
COc1ccc(-c2nc(C(N)=O)c3[nH]c(=O)n(-c4ccccc4OC)c3n2)c(OC)c1 | 2.1 | 1 | -0.1 | 2.4 | 2.4* | -10.7
O=C(Nc1ccccc1)C1CC(=O)N(c2cccc([N+](=O)[O-])c2)C1 (centres undefined) | -24.2 | · | · | · | · | ·
CCOC(=O)CNC(=O)CSc1nc2nc(C)c(Br)cc2[nH]1 | -5.2 | 0.9 | 0.3 | -10.2 | 2.3* | 7.7
N#CC1=C(N)N2C(=C(C#N)C13CCCCC3)SC1CCCCC12O (centres undefined) | 12.5 | 0.8 | -4.6 | 2.6 | 0.9 | 62.8*
O=C1NC(=Nc2cccnc2)S/C1=C\c1ccc(F)cc1 | 9.9 | · | · | · | · | ·
CCCCn1c(NC(=O)c2ccc(Cl)cc2)nc2ccccc21 | 9.0 | · | · | · | · | ·
COC(=O)c1ccc(NC(=O)CCC2CCCCC2)cc1 | -9.7 | · | · | · | · | ·
CCC(=O)Oc1ccc2c(C)c(CC)c(=O)oc2c1I | -7.3 | · | · | · | · | ·
COC(=O)Cc1cc(=O)[nH]c(Nc2nc3ccccc3o2)n1 | 6.6 | 0.6 | 22.5 | -8.4 | 2.6* | 0.1
COc1ccc(-n2c(NC(=O)c3ccc(Br)o3)c(C#N)c3nc4ccccc4nc32)cc1 | · | · | · | · | 1.3 | ·
O=C1NN(c2ccccc2)C(=O)/C1=C/c1ccc([N+](=O)[O-])o1 | 102.7* | · | · | · | · | ·
CC(C)Oc1cccc(C(=O)N2CCC(Cc3ccccc3)CC2)c1 | 2.4 | · | · | · | · | ·
CC(=O)NC1=NC(=O)/C(=C\c2ccc(-c3ccc(C(=O)O)cc3)o2)S1 | 103.5* | · | · | · | · | ·
O=C1OC(c2ccc(Oc3ccccc3)cc2)=C/C1=C/c1ccco1 | 101.4* | · | · | · | · | ·
Cc1ccc2nc(SCC(=O)Nc3cc(C)on3)[nH]c2c1 | 7.8 | 1.1 | -1.2 | -6.1 | 1.9 | -10.9
CCOc1cc(S(=O)(=O)NC2CCCCC2)ccc1F | · | · | · | · | 0.7 | ·
O=C(NC12CCC3CC(CC(C3)C1)C2)c1ccc(Br)cc1 | 8.2 | · | · | · | · | ·
Cc1cc(N2C(=O)NC(=O)/C(=C\c3ccco3)C2=O)ccc1Br | 80.5* | · | · | · | · | ·
S=c1[nH]nc(-c2ccccc2)n1C1CCCCC1 | 18.0 | · | · | · | · | ·
SMILES | HePTP inhibitor | TNAP act DEA | Hsp90 inh | MKP-1 inh | PLAP activator | Cdc25B block
C/C(=N\NC(=O)C1CCCN(S(=O)(=O)c2ccccc2)C1)c1ccccn1 (centres undefined) | · | · | · | · | 2* | ·
COc1ccc(-c2cc(=O)[nH][nH]2)cc1OC | · | · | · | · | 2.2* | ·
CCOc1ccccc1OCCN(CC)CC | 9.1 | · | · | · | · | ·
Cc1cc(NC(=O)c2ccccc2[N+](=O)[O-])no1 | -15.4 | · | · | · | · | ·
COc1ccc(-c2nc(-c3ccccc3)c(-c3cccs3)[nH]2)cc1OC | · | · | · | · | 2* | ·
Cc1c(Cl)c(C(=O)Nc2nc3ccccc3n2CCN2CCCCC2)nn1C | · | · | · | · | 2.5* | ·
CCn1cc(Cl)c(C(=O)Nc2nc3ccccc3n2CCN2CCCCC2)n1 | -5.5 | 1 | -1.7 | 0.4 | 2.3* | -7.3
O=C(COc1ccccc1)N1CCN(S(=O)(=O)c2cccs2)CC1 | 14.5 | 0.9 | · | -1.6 | 0.9 | 61.4*
FC(F)(F)c1ccc2nnc(-c3cc(Br)ccc3OCc3ccccc3)n2c1 | 55.0* | · | · | · | · | ·
COc1ccc(S(=O)(=O)N2CCN(Cc3ccccc3)CC2)cc1 | -2.6 | 1 | -2.8 | -20.3 | 1 | -9.9
COc1ccc(/C=N/Nc2nnc(-c3ccccc3)c(-c3ccccc3)n2)cc1 | 4.5 | · | · | · | · | ·
CC(=O)NCCc1ccc(S(=O)(=O)NCc2ccc3c(c2)OCO3)cc1 | 3.2 | 0.9 | -1.4 | 3.4 | 0.9 | -7.8
COc1ccc(N(CC(=O)Nc2cccc(C)c2C)S(=O)(=O)c2ccccc2)cc1 | -13.4 | · | · | · | · | ·
COc1ccc(C(=O)Nc2cc(C(=O)O)cc(C(=O)O)c2)cc1 | -17.2 | · | · | · | · | ·
